According to PubChem BioAssay (EPA / NIEHS):
Inconclusive results are not listed. Active and inactive are the calls of the source. The calls were made as follows, unless noted: active = hit-call score of the fitted dose curve at least 0.9, where 1 is the maximum; inconclusive = response in the unintended direction; inactive = score below 0.9.

Key:
[1] = read-out: Glyceraldehyde-3-phosphate dehydrogenase (Homo sapiens) (UniProt P04406); experiment: CLD_GAPDH_24hr: CellzDirect (CLD) Gene Expression Assay for Baseline Control (Glyceraldehyde 3-phosphate dehydrogenase) at 24 hours (AID 2283692)
Summary of the method: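 GAPDH baseline-control readout: qNPA chemiluminescent mRNA signal in human primary hepatocytes harvested 24 h after daily dosing, normalised to 0.2% DMSO with positive fitting direction; cytotoxicity annotated by phase-contrast morphology.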

[2] = read-out: alkyl and aryl transferase (GSTA2), GSTA2 (gene 2939); experiment: CLD_GSTA2_24hr: CellzDirect (CLD) Gene Expression Assay for alkyl and aryl transferase (GSTA2) at 24 hours (AID 2283693)
Summary of the method: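 GSTA2 transcript levels were quantified by quantitative nuclease protection assay in primary human hepatocytes 24 h after daily dosing with fresh solutions at multiple concentrations; 0.2% DMSO vehicle as baseline, cytotoxicity flagged morphologically.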

[3] = read-out: sulfotransferase (SULT2A), SULT2A1 (gene 6822); experiment: CLD_SULT2A_24hr: CellzDirect (CLD) Gene Expression Assay for sulfotransferase (SULT2A) at 24 hours (AID 2283694);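 as to AC50: potency for increased SULT2A1 mRNA level as induction over DMSO baseline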
Summary of the method: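 mRNA is measured by qNPA: probe hybridisation, S1 nuclease digestion, chemiluminescence, in lysates from human primary hepatocytes harvested 24 h after daily dosing. Vehicle was 0.2% DMSO. Phase-contrast microscopy flagged cytotoxicity (yes/no).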

[4] = read-out: Cytochrome P450 2B6 (Homo sapiens) (UniProt P20813); experiment: CLD_CYP2B6_48hr: CellzDirect (CLD) Gene Expression Assay for xenobiotic metabolism (CYP2B6) at 48 hours (AID 2283699);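 also: actives raise transcript level above DMSO so potency reflects induction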
Summary of the method: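 CYP2B6 transcript induction, read by quantitative nuclease protection (S1 digestion, chemiluminescent detection) 48 h after dosing, is fitted upward against 0.2% DMSO. Cultured human liver primary cells, two donor preparations, received fresh chemical daily over multiple concentrations.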

[5] = read-out: Cytochrome P450 2C19 (Homo sapiens) (UniProt P33261); experiment: CLD_CYP2C19_48hr: CellzDirect (CLD) Gene Expression Assay for xenobiotic metabolism (CYP2C19) at 48 hours (AID 2283700);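 also: fitted upward so actives raise CYP2C19 mRNA above the 0.2% DMSO vehicle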
Summary of the method: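 CYP2C19 mRNA induction read by chemiluminescent quantitative nuclease protection assay after 48 h, with fresh compound added daily for two days to cultured human liver hepatocytes. Activity fitted upward against 0.2% DMSO vehicle.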

[6] = read-out: xenobiotic metabolism (CYP1A2), CYP1A2 (gene 1544); experiment: CLD_CYP1A2_48hr: CellzDirect (CLD) Gene Expression Assay for xenobiotic metabolism (CYP1A2) at 48 hours (AID 2283703)
Summary of the method: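 Cytotoxicity was flagged yes/no from morphology, while CYP1A2 transcript induction was detected by qNPA chemiluminescence after a 48-hour exposure. Human primary hepatocyte cultures from separate donors received fresh dosing solutions daily over two days, with 0.2% DMSO as vehicle and baseline.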

[7] = read-out: organic anion transporter (SLCO1B1), SLCO1B1 (gene 10599); experiment: CLD_SLCO1B1_48hr: CellzDirect (CLD) Gene Expression Assay for organic anion transporter (SLCO1B1) at 48 hours (AID 2283707)
Summary of the method: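 SLCO1B1 transcript quantified by qNPA with chemiluminescent readout after 48 h of once-daily chemical exposure. Cultured human primary hepatocytes came from two donors, with 0.2% DMSO vehicle; positive-direction fitting against DMSO, cytotoxicity flagged by morphology.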

[8] = read-out: alkyl and aryl transferase (GSTA2), GSTA2 (gene 2939); experiment: CLD_GSTA2_48hr: CellzDirect (CLD) Gene Expression Assay for alkyl and aryl transferase (GSTA2) at 48 hours (AID 2283708);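 also: active means mRNA induction above DMSO vehicle baseline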
Summary of the method: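 GSTA2 mRNA quantified by qNPA chemiluminescence in human primary hepatocyte lysates after 48 h of daily fresh chemical dosing. Increases fitted against 0.2% DMSO vehicle baseline; cytotoxicity from morphology annotated yes/no.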

[9] = read-out: glucuronosyltransferase (UGT1A1), UGT1A1 (gene 54658); experiment: CLD_UGT1A1_48hr: CellzDirect (CLD) Gene Expression Assay for glucuronosyltransferase (UGT1A1) at 48 hours (AID 2283709);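 also: actives increase expression relative to DMSO so potency refers to induction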
Summary of the method: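 Quantitative nuclease protection assay (chemiluminescent) for UGT1A1 mRNA at 48 h in human hepatocyte cultures from two donors, redosed daily with fresh solutions. Induction fitted relative to 0.2% DMSO; phase-contrast morphology annotated cytotoxicity.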

[10] = read-out: Cytochrome P450 3A4 (Homo sapiens) (UniProt P08684); experiment: CLD_CYP3A4_48hr: CellzDirect (CLD) Gene Expression Assay for xenobiotic metabolism (CYP3A4) at 48 hours (AID 2283698)
Summary of the method: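 CYP3A4 induction read by qNPA chemiluminescence after 48 h, with fresh dosing solutions on consecutive days, in cultured human hepatocytes (two donors). Vehicle 0.2% DMSO as baseline; microscopy-based cytotoxicity annotated yes/no alongside data.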

[11] = read-out: Cytochrome P450 2C9 (Homo sapiens) (UniProt P11712); experiment: CLD_CYP2C9_48hr: CellzDirect (CLD) Gene Expression Assay for xenobiotic metabolism (CYP2C9) at 48 hours (AID 2283701; active = hit-call score of the fitted dose curve at least 0.9, where 1 is the maximum; inactive = score below 0.9)
Summary of the method: (§1)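 mRNA level measured by quantitative nuclease protection (S1 digestion, chemiluminescent detection) in lysates of human primary hepatocytes exposed 48 h with daily re-dosing. Induction fitted positively versus 0.2% DMSO; morphology-based cytotoxicity flagged yes/no.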

[12] = CLD_ACTIN_48hr: CellzDirect (CLD) Gene Expression Assay for Baseline Control (Actin) at 48 hours (AID 2283702)
Summary of the method: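 Background-control actin mRNA read by qNPA chemiluminescence at 48 h. Human hepatocyte cultures from two donors received fresh multi-concentration chemical doses daily for two days; 0.2% DMSO served as vehicle baseline.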

[13] = read-out: xenobiotic metabolism (CYP1A1), CYP1A1 (gene 1543); experiment: CLD_CYP1A1_48hr: CellzDirect (CLD) Gene Expression Assay for xenobiotic metabolism (CYP1A1) at 48 hours (AID 2283705)
Summary of the method: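 CYP1A1 transcript measured by quantitative nuclease protection (chemiluminescent) 48 h after two daily treatments of human hepatocyte cultures, versus 0.2% DMSO. Morphology-based cytotoxicity flags accompany data; two donor preparations used.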

[14] = read-out: HMG-CoA synthase (HMGCS2), HMGCS2 (gene 3158); experiment: CLD_HMGCS2_48hr: CellzDirect (CLD) Gene Expression Assay for HMG-CoA synthase (HMGCS2) at 48 hours (AID 2283711)
Summary of the method: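 mRNA induction read by qNPA chemiluminescence, 48 h after dosing. Cultured primary human liver cells (two donor preparations) received fresh compound daily over two days against 0.2% DMSO vehicle; morphology-based cytotoxicity noted alongside.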

[15] = STM_H9_OrnithineISnorm_perc: Stemina devTOX quickPredict H9 human embryonic stem cell (hESC)-based Assay for Ornithine (ORN) Metabolite Biomarker, Normalized (AID 2283712; active = hit-call score of the fitted dose curve at least 0.9, where 1 is the maximum; inactive = score below 0.9;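 also: ornithine released into spent medium during last day measured by mass spectrometry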)
Summary of the method: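 UPLC-HRMS readout: endogenous ornithine EIC area / 13C-ORN internal standard, then % of 0.1% DMSO median. H9 hESCs (pluripotent), 72h exposure, re-dosed with fresh media q24h; last 24-h spent media, deproteinized in 40% acetonitrile.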

[16] = read-out: ABC Transporter (ABCB1), ABCB1 (gene 5243); experiment: CLD_ABCB1_48hr: CellzDirect (CLD) Gene Expression Assay for ABC Transporter (ABCB1) at 48 hours (AID 2283695)
Summary of the method: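 ABCB1 mRNA was measured by quantitative nuclease protection assay (chemiluminescence) 48 h after dosing. Human hepatocyte cultures from two separate donors received fresh dosing solutions daily for two days, with 0.2% DMSO as vehicle. Positive-direction fit against DMSO.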

[17] = read-out: sulfotransferase (SULT2A), SULT2A1 (gene 6822); experiment: CLD_SULT2A_48hr: CellzDirect (CLD) Gene Expression Assay for sulfotransferase (SULT2A) at 48 hours (AID 2283710);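 also: hits raise SULT2A1 transcript above the 0.2% DMSO vehicle baseline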
Summary of the method: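 SULT2A1 transcript measured by qNPA chemiluminescence in human primary hepatocyte cultures after 48 h, with fresh dosing solutions on two consecutive days; gain-of-signal fitting against 0.2% DMSO vehicle; cytotoxicity annotated from phase-contrast morphology.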

[18] = read-out: glucuronosyltransferase (UGT1A1), UGT1A1 (gene 54658); experiment: CLD_UGT1A1_24hr: CellzDirect (CLD) Gene Expression Assay for glucuronosyltransferase (UGT1A1) at 24 hours (AID 2283696)
Summary of the method: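 UGT1A1 transcript induction was measured by quantitative nuclease protection assay (chemiluminescence) in human hepatocyte cultures 24 h after daily fresh dosing, with 0.2% DMSO as vehicle and baseline.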

[19] = read-out: Broad substrate specificity ATP-binding cassette transporter ABCG2 (Homo sapiens) (UniProt Q9UNQ0); experiment: CLD_ABCG2_48hr: CellzDirect (CLD) Gene Expression Assay for ABC Transporter (ABCG2) at 48 hours (AID 2283704)
Summary of the method: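 ABCG2 transcript measured at 48 h by quantitative nuclease protection (chemiluminescent) and fitted for increase relative to 0.2% DMSO. Hepatocyte cultures from separate donors got fresh compound daily over two days; morphology annotated cytotoxicity.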

[20] = read-out: xenobiotic metabolism (CYP2C9), CYP2C9 (gene 1559); experiment: CLD_CYP2C9_48hr: CellzDirect (CLD) Gene Expression Assay for xenobiotic metabolism (CYP1A2) at 48 hours (AID 2283701)
Summary of the method: as §1

Measured: AC50

Cytochrome P450 2C19 (Homo sapiens), sequence (P33261 whole entry, looked up): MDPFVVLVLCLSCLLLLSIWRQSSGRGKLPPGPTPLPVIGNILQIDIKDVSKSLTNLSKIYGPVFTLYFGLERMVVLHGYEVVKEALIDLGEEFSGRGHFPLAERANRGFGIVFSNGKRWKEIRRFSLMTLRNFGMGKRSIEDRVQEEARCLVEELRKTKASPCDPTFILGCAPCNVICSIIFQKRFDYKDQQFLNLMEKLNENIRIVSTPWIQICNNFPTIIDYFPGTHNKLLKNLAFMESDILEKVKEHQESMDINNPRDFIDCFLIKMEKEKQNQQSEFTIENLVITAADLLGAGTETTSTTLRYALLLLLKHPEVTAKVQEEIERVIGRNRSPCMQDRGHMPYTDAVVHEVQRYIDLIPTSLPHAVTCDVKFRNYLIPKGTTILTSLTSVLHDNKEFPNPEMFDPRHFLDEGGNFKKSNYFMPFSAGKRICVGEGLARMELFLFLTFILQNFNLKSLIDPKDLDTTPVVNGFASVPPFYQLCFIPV
Cytochrome P450 3A4 (Homo sapiens), sequence (P08684 whole entry, looked up): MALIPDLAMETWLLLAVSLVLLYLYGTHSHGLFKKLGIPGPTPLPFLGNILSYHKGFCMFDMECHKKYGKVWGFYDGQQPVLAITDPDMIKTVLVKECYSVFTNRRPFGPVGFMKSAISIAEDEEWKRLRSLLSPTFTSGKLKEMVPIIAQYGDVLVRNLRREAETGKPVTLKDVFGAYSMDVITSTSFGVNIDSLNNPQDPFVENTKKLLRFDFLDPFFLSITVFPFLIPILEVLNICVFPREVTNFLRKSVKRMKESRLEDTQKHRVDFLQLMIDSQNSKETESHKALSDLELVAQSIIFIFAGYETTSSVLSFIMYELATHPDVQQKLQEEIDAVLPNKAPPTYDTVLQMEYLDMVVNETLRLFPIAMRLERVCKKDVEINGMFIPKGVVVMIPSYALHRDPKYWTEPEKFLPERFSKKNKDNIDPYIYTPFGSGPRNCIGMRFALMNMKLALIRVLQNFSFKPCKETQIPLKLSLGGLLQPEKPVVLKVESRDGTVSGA
Glyceraldehyde-3-phosphate dehydrogenase (Homo sapiens), sequence (P04406 whole entry, looked up): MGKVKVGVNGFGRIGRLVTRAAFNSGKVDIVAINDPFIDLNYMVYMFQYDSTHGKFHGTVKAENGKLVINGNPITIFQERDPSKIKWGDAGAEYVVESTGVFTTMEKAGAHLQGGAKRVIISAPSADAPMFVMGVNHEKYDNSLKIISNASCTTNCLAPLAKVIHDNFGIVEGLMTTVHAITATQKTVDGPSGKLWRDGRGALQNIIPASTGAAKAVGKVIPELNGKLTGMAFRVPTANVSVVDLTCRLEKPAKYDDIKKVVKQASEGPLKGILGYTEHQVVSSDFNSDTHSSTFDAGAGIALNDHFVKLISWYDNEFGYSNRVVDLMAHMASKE
Broad substrate specificity ATP-binding cassette transporter ABCG2 (Homo sapiens), sequence (Q9UNQ0 whole entry, looked up): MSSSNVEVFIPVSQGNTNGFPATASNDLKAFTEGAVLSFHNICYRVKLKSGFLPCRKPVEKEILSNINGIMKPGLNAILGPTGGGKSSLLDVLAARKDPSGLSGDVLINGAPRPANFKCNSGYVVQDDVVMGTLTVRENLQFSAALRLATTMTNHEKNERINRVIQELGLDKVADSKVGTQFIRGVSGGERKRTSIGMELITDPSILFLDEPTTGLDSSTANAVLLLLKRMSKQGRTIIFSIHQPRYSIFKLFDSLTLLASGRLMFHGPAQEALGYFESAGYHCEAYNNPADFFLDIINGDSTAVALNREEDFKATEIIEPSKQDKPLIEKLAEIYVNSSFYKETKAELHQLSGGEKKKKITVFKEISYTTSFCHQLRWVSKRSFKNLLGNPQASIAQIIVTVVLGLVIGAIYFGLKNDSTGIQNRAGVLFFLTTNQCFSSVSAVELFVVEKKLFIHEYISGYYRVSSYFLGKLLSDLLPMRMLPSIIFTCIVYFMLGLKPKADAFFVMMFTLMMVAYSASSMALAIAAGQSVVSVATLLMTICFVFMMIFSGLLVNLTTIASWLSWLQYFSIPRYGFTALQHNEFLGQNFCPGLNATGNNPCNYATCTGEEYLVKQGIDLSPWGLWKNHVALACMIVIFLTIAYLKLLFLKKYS

CC(C)=CC1C(C(=O)OCc2coc(Cc3ccccc3)c2)C1(C)C (configuration not stated)
active: [4] 20 µM
inactive: [1] | [2] | [3] | [5] | [6] | [7] | [8] | [9]

CCOc1nc(C(Cl)(Cl)Cl)ns1
active: [6] 5.52 µM | [13] 3.97 µM | [15] 0.11 µM
inactive: [1] | [2] | [10] | [11] | [12] | [9] | [14]

O=P(O)(O)CCCl
active: [14] 0.000456 µM
inactive: [1] | [2] | [4] | [12] | [6] | [13] | [7] | [9]

CC(C)Nc1nc(Cl)nc(NC(C)C)n1
active: [10] 3.54 µM | [4] 3.11 µM | [6] 2.76 µM | [9] 5.88 µM | [15] 0.0393 µM
inactive: [1] | [3] | [16] | [13] | [8] | [17]

O=c1n(Cl)c(=O)n(Cl)c(=O)n1Cl
inactive: [1] | [2] | [16] | [4] | [5] | [11] | [6] | [13] | [7] | [8] | [9]

C=CCOC(=O)C(C)(C)OC(=O)c1cc(-n2c(=O)cc(C(F)(F)F)n(C)c2=O)ccc1Cl
active: [10] 2.79 µM | [4] 0.168 µM
inactive: [1] | [16] | [5] | [11] | [12] | [13] | [8] | [9]

CN=C=S
inactive: [1] | [2] | [10] | [5] | [12] | [8] | [9]

COP(=S)(OC)Oc1ccc([N+](=O)[O-])c(C)c1
inactive: [1] | [2] | [16] | [18] | [19] | [8]
active: [10] 0.0472 µM | [4] 2.67 µM | [6] 3.97 µM | [13] 20 µM | [9] 5.37 µM

COP(=S)(OC)SCn1nnc2ccccc2c1=O
active: [18] 9.43 µM | [10] 12.8 µM | [4] 4.19 µM | [6] 0.409 µM | [13] 1.36 µM | [9] 6.38 µM
inactive: [2] | [16] | [11] | [7] | [8] | [17]

Cn1c(-c2ccccc2)cc(-c2ccccc2)[n+]1C
inactive: [1] | [2] | [16] | [12] | [13]
active: [3] 8.08 µM | [8] 2.83 µM | [15] 25.3 µM

CC(C)C1(C)N=C(c2ncccc2C(=O)O)NC1=O (configuration not stated)
inactive: [1] | [2] | [16] | [10] | [5] | [7] | [8] | [9] | [15]
active: [4] 0.000587 µM

CC1(C)CON(Cc2ccccc2Cl)C1=O
active: [10] 5.13 µM | [4] 3.23 µM
inactive: [1] | [2] | [3] | [16] | [5] | [11] | [6] | [9] | [17] | [15]

CNC(=O)Oc1cccc2ccccc12
active: [4] 4.42 µM | [6] 3.23 µM | [13] 3.57 µM
inactive: [1] | [2] | [18] | [10] | [8] | [9] | [15]

N#CN=C1SCCN1Cc1ccc(Cl)nc1
inactive: [1] | [2] | [16] | [5] | [11] | [6] | [7] | [8] | [9] | [15]
active: [10] 20 µM | [4] 9.25 µM

O=C(O)c1c(Cl)ccc2cc(Cl)cnc12
inactive: [1] | [10] | [4] | [5] | [6] | [13] | [7] | [8] | [14]
active: [20] 0.069 µM

Cc1ccc(N=CN(C)C=Nc2ccc(C)cc2C)c(C)c1
inactive: [1] | [16] | [8]
active: [6] 0.673 µM | [13] 5.87 µM

CCOc1nc(F)cc2nc(S(=O)(=O)Nc3c(Cl)cccc3Cl)nn12
inactive: [1] | [16] | [18] | [5] | [11] | [6] | [13] | [9] | [14]
active: [3] 5.51 µM | [10] 3.13 µM | [4] 7.88 µM | [15] 0.007 µM

C=C(C)CN(CC)c1c([N+](=O)[O-])cc(C(F)(F)F)cc1[N+](=O)[O-]
active: [10] 3.97 µM
not listed: [3] | [11] | [14] | [15] | [17] | [18] | [19] | [20]
inactive: all other assays above
